# Experimental data as given in PubChem BioAssay.
# Tested on: Chordin-like protein 2 (CHRDL2)
# Assay: CHRDL2 small-molecule binders, primary screen, biochemical, small-molecule microarray, 635 nm fluorescence (AID 1126);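 further: printed compound slides probed with Chrdl2 protein at 4 µg/mL for 1 h at 4 C; score merges 667 nm emission intensity with signal to noise over three replicate slides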
# Settings: small-molecule microarray binding, fluorescence 635 nm; higher = more signal
row,Compound,composite z-score
1,C[C@@H](c1ccccc1)N1C(=O)[C@H]2[C@H]3[C@H](O)[C@H](O)CC(=NOC[C@@H](O)COCc4ccco4)[C@@H]3CC[C@H]2C1=O,-0.727
2,COc1ccc(O[C@H]2C=C[C@@H](c3ccccc3)O[C@@H]2COC(=O)CCC(C)=NOCC[C@@H]2C=C[C@H](OC(C)=O)[C@@H](COC(C)=O)O2)cc1,-0.0022
3,O=C1[C@H]2[C@H]3[C@H](O)[C@H](O)CC(=NOC[C@@H](O)COCc4ccco4)[C@H]3CC[C@H]2C(=O)N1c1cccc(Oc2ccccc2)c1,-0.573
4,COC(=O)CC=C[C@@H](C)[C@@H](C=NO[C@@H](C)c1cc(-c2c(C)cc(C)cc2C)no1)OC,-1.36
5,COc1ccc(COC(=O)NN=C2C[C@@H](O)[C@@H](O)[C@@H]3[C@@H]4C(=O)N(Cc5ccc6c(c5)OCO6)C(=O)[C@@H]4CC[C@@H]23)cc1,-0.54
6,C[C@@H]1CCC2C(=O)N(Cc3ccccc3)C[C@@H](O)CN2[C@H]1c1ccc(Br)cc1 (some centres undefined),0.374

# Target: Concanavalin-A (Canavalia ensiformis) (UniProt P02866)
# Assay: ConA small-molecule binders, primary screen, artefact control for SMM control protein annotation, biochemical, small-molecule microarray, Alexa647 label, 635 nm (AID 1127);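 further: z combines 667 nm emission intensity with signal-to-noise across three replicate slides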
# Settings: ConA-A647 binding fluorescence, higher = more signal
# Concanavalin-A (Canavalia ensiformis), sequence (P02866 whole entry, looked up): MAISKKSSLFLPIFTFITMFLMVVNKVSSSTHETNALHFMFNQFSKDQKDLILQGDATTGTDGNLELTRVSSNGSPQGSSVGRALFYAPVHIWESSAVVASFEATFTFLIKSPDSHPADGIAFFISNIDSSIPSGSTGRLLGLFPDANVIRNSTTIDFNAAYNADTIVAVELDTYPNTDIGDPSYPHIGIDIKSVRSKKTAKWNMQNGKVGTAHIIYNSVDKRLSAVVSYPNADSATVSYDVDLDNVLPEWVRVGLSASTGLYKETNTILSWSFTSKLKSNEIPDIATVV
row,Compound,composite z-score
1,COC(=O)[C@H](C)NC(=O)CCC1CC(OC(=O)NCCc2ccc(F)cc2)CC2(CCCC(COC(=O)NCCc3ccc(Cl)cc3)O2)O1 (some centres undefined),0.925
2,C=COC[C@H]1CN2[C@@H](CC[C@@H](C)[C@@H]2c2ccc(Br)cc2)C(=O)O1,1.03
3,CN1C(=O)C2C=CC(C(O)c3ccc(Br)cc3)N(N(c3ccccc3)c3ccccc3)C2C1=O (centres undefined),0.951
4,COC(=O)[C@H](C)NC(=O)[C@@H](C)CO,0.907
5,O=C1[C@H]2[C@H]3[C@H](O)[C@H](O)CC(=NOCc4ccccc4)[C@@H]3CC[C@H]2C(=O)N1Cc1ccccc1,-0.0677
6,CC(C)[C@@H](OCc1ccccc1)[C@H](C)C=NOC[C@@H](C)[C@H](OCc1ccccc1)C(C)C,0.31
7,CCOC(=O)[C@H](Cc1ccccc1)NC(=O)CCC1CC(OC(=O)NCc2ccc3c(c2)OCO3)CC2(CCCC(COC(=O)NCC3CCCCC3)O2)O1 (some centres undefined),1.06
8,COC(=O)[C@@H]1CC[C@H](C)[C@@H](c2ccc(C)cc2)N1C(=O)c1ccc(C=NOC[C@@H](O)COCc2ccco2)cc1,-3.62
9,Cc1cc2c(nc1C)CCCN2CC(O)CN1CCN(C)CC1 (centres undefined),1.02
10,C=C(CCCC)C(=O)CC[C@@H](OC(C)=O)c1cccc(OCCO)c1,0.259
11,CCOC(=O)[C@H](Cc1ccccc1)NC(=O)CCC1CC(OC(=O)NCc2ccc3c(c2)OCO3)CC2(CCCC(COC(=O)NCC(c3ccccc3)c3ccccc3)O2)O1 (some centres undefined),0.329
12,C#CCCCON=C1C[C@@H](O)[C@@H](O)[C@@H]2[C@@H]3C(=O)N(c4cccc(Oc5ccccc5)c4)C(=O)[C@@H]3CC[C@@H]12,0.884
13,CC(C)CON=C1C[C@@H](O)[C@@H](O)[C@@H]2[C@@H]3C(=O)N(C[C@@H]4CCCO4)C(=O)[C@@H]3CC[C@H]12,0.12
14,CCN1C(=O)[C@H]2[C@H]3[C@H](O)[C@H](O)CC(=NO[C@@H]4O[C@H](CO)[C@@H](O)[C@H](O)[C@H]4O)[C@@H]3CC[C@H]2C1=O,-1.14
15,COc1ccc(-c2ccc3c(n2)CCCN3CC(O)CN2CCCc3nc(C)c(C)cc32)cc1 (centres undefined),1.09
16,CO[C@H]1O[C@H](CO)[C@@H](OC(=O)Nc2ccc3c(c2)OCO3)[C@H](OC(=O)Nc2ccccc2-c2ccccc2)[C@@H]1OC(=O)Nc1ccccc1-c1ccccc1,1.17
17,COC(=O)CC1OC1[C@H](C)[C@@H](OC)C(C)C (some centres undefined),-0.321
18,CO[C@@H]1COC(=O)CC=C[C@@H](C)[C@@H]2C=C[C@H](O)[C@@H](COC(=O)[C@H](C)NC(=O)CC=C[C@H]1C)O2,-0.016
19,N#Cc1ccc(NN2C(C(O)c3cc(C(F)(F)F)cc(C(F)(F)F)c3)C=CC3C(=O)N(c4ccccc4)C(=O)C32)cc1 (centres undefined),1.19
20,CCOC(=O)NN=C1C[C@@H](O)[C@@H](O)[C@@H]2[C@@H]3C(=O)N(C[C@@H]4CCCO4)C(=O)[C@@H]3CC[C@@H]12,0.437
21,COCCOC(=O)N1C(=O)[C@@]2(c3cc(C#CC4(O)CCCCCC4)ccc31)[C@H](C(=O)N1CCN(c3ncccn3)CC1)[C@H]1C(=O)O[C@H](c3ccccc3)[C@H](c3ccccc3)N1[C@@H]2c1ccc(OCCO)cc1,1.18
22,C=CC[C@]1(C(=O)NCc2ccccc2)N=C(c2ccc(OCCCO)cc2)O[C@H]1c1ccccc1,0.691
23,COc1ccc(O[C@H]2C=C[C@@H](c3ccccc3)O[C@@H]2COC(=O)CCC(C)=NOC(C)CN2CCCCc3nc(C)c(C)cc32)cc1 (some centres undefined),-0.929
